V-ATPase pH: alters yeast V-ATPase proton transport; S. cerevisiae, pHLuorin cytosolic pH fluorescence; response, % at 10 µM; hit rate 0.37% among 350,000; AID 504577; in the data active = response mostly above about 7.3%, no sharp cut-off; inactive = mostly below about 5.4%; note: actives read high
SKKanGAS inh: inhibitors of SKKanGAS S. pyogenes growth in kanamycin (SK-promoter or general growth effect). BacTiter-Glo, 6 h. hit rate 1.3% among 300,000. AID 1662. inhibition, % at 7.5 µM;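 active = mean replicate score, as percent of positive control median, at least 50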;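 note: strain carries kanamycin resistance gene driven by streptokinase promoter and grows in 40 µg/ml kanamycin; loss of luminescence reflects streptokinase promoter inhibition or plain growth inhibition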
PfHsp90 yeast 2: reduces growth (ATP signal) of yeast expressing P. falciparum Hsp90. S. cerevisiae expressing PfHsp90, BacTiter-Glo ATP, 48 h; yeast lacking PDR1 and PDR3 efflux regulators. inhibition, % at 9.4 µM. hit rate 0.32% among 310,000;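 active = every replicate shows inhibition above about 80%, whatever the replicate mean, limit read from the data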
TIM10 inh: growth inhibitors of TIM10 yeast strain. S. cerevisiae TIM10 strain growth, BacTiter-Glo luminescence, 24 h. hit rate 1.4% among 330,000. inhibition, % at 10 µM;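 active = inhibition of 40% or more at the single tested concentration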;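 note: wild-type TIM10 isogenic control strain grown at permissive 25 °C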
tim10-1 inh: tim10-1 yeast growth inhibition | S. cerevisiae tim10-1 ts strain growth, BacTiter-Glo, 24 h | AID 463190 | inhibition, % at 20 µM | hit rate 2.2% among 330,000;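 active = inhibition of at least 40%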;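 note: mutant grown at 25 °C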
tim23-1 inh: growth inhibitors of tim23-1 mutant yeast; S. cerevisiae tim23-1 growth, BacTiter-Glo luminescence, 24 h; inhibition, % at 20 µM; hit rate 1.3% among 330,000;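 active = growth inhibition of the mutant yeast at or above 50%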;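 note: temperature-sensitive mutant grown at 25 °C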
tim10-1 conf: tim10-1 yeast growth inhibition, confirmed; shares compounds with tim10-1 inh; S. cerevisiae tim10-1 ts strain growth, BacTiter-Glo, 24 h; inhibition, % at 20 µM; hit rate 56% among 7,400; AID 463213;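 active = inhibition of yeast growth at or above a set limit in either of two repeat tests at 20 µM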;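 note: tim10-1 mutant grown at permissive 25 °C to find synthetic lethal compounds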
tim10 confirm: TIM10 yeast growth inhibition, confirmed. shares compounds with TIM10 inh. S. cerevisiae tim10 strain growth, BacTiter-Glo luminescence, 24 h. inhibition, % at 10 µM. hit rate 63% among 4,600;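 active = inhibition of yeast growth at or above a set limit in either of two replicates at 10 µM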; note: this counterscreen used the strain with wild-type TIM10
tim23-1 conf: tim23-1 yeast growth inhibition, confirmed; AID 463218; hit rate 83% among 4,400; S. cerevisiae tim23-1 growth, BacTiter-Glo luminescence, 24 h; inhibition, % at 20 µM; shares compounds with tim23-1 inh;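 active = inhibition above about 39% in either of two replicate wells at 20 µM, limit read from the data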;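 note: temperature-sensitive tim23-1 mutant grown at 25 °C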
Large screens that a line does not name were inactive (follow-up assays come after a bar, where shown). In the library only some 4.6% were active in any assay of this set; here they are far more common.

COc1cc(/C=N/NC(=S)NC2CC3CC2C2C=CCC32)ccc1O (stereo not drawn)	tim10-1 inh 53, tim23-1 inh 75 | tim10-1 conf 42 | tim23-1 conf 62
CCCn1c(SCC(N)=O)nc2c(c1=O)C1(CCCC1)Cc1ccccc1-2	none
C=CC[C@@H]1C=C(C)C[C@H](C)C[C@H](OC)[C@H]2O[C@@](O)(C(=O)C(=O)N3CCCC[C@H]3C(=O)O[C@H](/C(C)=C/[C@@H]3CC[C@@H](O)[C@H](OC)C3)[C@H](C)[C@@H](O)CC1=O)[C@H](C)C[C@@H]2OC	TIM10 inh 73, tim10-1 inh 77, tim23-1 inh 68 (no result: V-ATPase pH, PfHsp90 yeast 2) | tim10-1 conf 79 | tim10 confirm 74 | tim23-1 conf 68
COc1ccc(C)cc1N(C)C(=O)Cc1c(C(=O)O)n(C)c2ccccc12	none
Oc1ccccc1-c1cc(-c2ccccc2Cl)[nH]n1	TIM10 inh 64, tim10-1 inh 73, tim23-1 inh 76 (no result: SKKanGAS inh, PfHsp90 yeast 2) | tim10-1 conf 53 | tim10 confirm 58 | tim23-1 conf inactive
COc1ccc(/C=C/C(=O)NC(=S)NCC2CCCO2)cc1 (stereo not drawn)	none
Cc1ccc(S(=O)(=O)N2CCCCC2)cc1NC(=O)c1ccncc1	none (no result: SKKanGAS inh)
O=C1CS(=O)(=O)N(Cc2cccc(F)c2)c2ccc(Br)cc21	tim10-1 inh 48, tim23-1 inh 66 (no result: SKKanGAS inh) | tim10-1 conf 48 | tim23-1 conf inactive
O=C(COC(=O)CCN1C(=O)/C(=C\C=C\c2ccccc2)SC1=S)Nc1ccc(Br)cc1	TIM10 inh 43, tim10-1 inh 49, tim23-1 inh 54 | tim10-1 conf 40 | tim10 confirm 51 | tim23-1 conf 74
S=C(NCc1ccc2[nH]c3c(c2c1)CCCC3)Nc1ccccc1	TIM10 inh 48.0, tim10-1 inh 46.0, tim23-1 inh 52.7 | tim10-1 conf 42.8 | tim10 confirm 51.4 | tim23-1 conf 58.8
CC1CC(C)(C)N2C(=O)C3(Nc4ccccc4S3)c3cccc1c32 (stereo not drawn)	TIM10 inh 47, tim10-1 inh 61, tim23-1 inh 58 | tim10-1 conf 54 | tim10 confirm 61 | tim23-1 conf 62
CCCCCC/C(=N/O)c1ccccn1	SKKanGAS inh 94, TIM10 inh 57, tim10-1 inh 42, tim23-1 inh 60 | tim10-1 conf inactive | tim10 confirm inactive | tim23-1 conf 52
CCNc1sc(C(=O)c2cccs2)c(N)c1-c1nc2ccccc2s1	TIM10 inh 45, tim10-1 inh 53, tim23-1 inh 72 | tim10-1 conf inactive | tim10 confirm 36 | tim23-1 conf inactive
Cc1ccc(Nc2nc(Cl)nc(N(C)C#N)n2)cc1	tim10-1 inh 50, tim23-1 inh 59 | tim10-1 conf 47 | tim23-1 conf inactive
Cc1oc(-c2nc3ccccc3n2C)cc1C(=O)c1ccccc1	TIM10 inh 53.2, tim10-1 inh 47.8, tim23-1 inh 55.8 | tim10-1 conf 32.7 | tim10 confirm inactive | tim23-1 conf 72.7
C=CCC[C@@H](Cc1ccc(F)cc1)C(=O)OC[C@@H](Cc1ccccc1)NC(=O)[C@@H](CC=C)CC(=O)N[C@@H](CO)Cc1ccccc1	none (no result: SKKanGAS inh)
O=C(O)c1cc(S(=O)(=O)N2CC3CC3C2C(=O)O)c(Cl)cc1Cl (stereo not drawn)	none
CC(/C=C1\SC(=S)N(C(C(=O)O)C(C)C)C1=O)=C\c1ccccc1 (stereo not drawn)	none
O=C(Cc1ccc(NC(=O)C2CCN(C(=O)C3CCCC3)CC2)cc1)Nc1cccc(C(=O)N2CCCCC2)c1	none (no result: SKKanGAS inh, TIM10 inh, tim10-1 inh, tim23-1 inh)
O=c1n(Cc2ccc(Cl)cc2)c2sc3c(c2c2ncnn12)CCCC3	tim10-1 inh 44, tim23-1 inh 68 | tim10-1 conf inactive | tim23-1 conf 58
CCOc1ccc2nc(NC(=O)c3ccoc3C)sc2c1	SKKanGAS inh 91.0, PfHsp90 yeast 2 78.6, TIM10 inh 67.7, tim10-1 inh 75.5, tim23-1 inh 80.2 | tim10-1 conf 76.1 | tim10 confirm 68.8 | tim23-1 conf 84.8
Cn1c(N)c(C(=O)COC(=O)c2cc(S(=O)(=O)N3CCOCC3)ccc2F)c(=O)n(C)c1=O	none (no result: SKKanGAS inh)
Nc1nc(-c2ccc3c(c2)CCCC3)cs1	tim10-1 inh 59.0, tim23-1 inh 51.5 (no result: SKKanGAS inh) | tim10-1 conf 44.5 | tim23-1 conf 53.7
O=C(NNc1ccccc1)c1ccc(Cl)c(Cl)c1	none (no result: SKKanGAS inh, TIM10 inh, tim10-1 inh, tim23-1 inh)
Cc1nc(N2CCN(Cc3ccc(Cl)cc3)CC2)c2oc3ccccc3c2n1	TIM10 inh 42, tim10-1 inh 53, tim23-1 inh 54 | tim10-1 conf 36 | tim10 confirm 49 | tim23-1 conf 43
COc1ccc2noc3c2c1C(=O)c1ccccc1-3	tim10-1 inh 61, tim23-1 inh 69 | tim10-1 conf 71 | tim23-1 conf 72
O=C(NC(=S)N1CCN(Cc2ccc3c(c2)OCO3)CC1)c1cccc(Br)c1	SKKanGAS inh inconclusive, TIM10 inh 56, tim10-1 inh 51, tim23-1 inh 54 | tim10-1 conf 35 | tim10 confirm inactive | tim23-1 conf 47
O=S(=O)(NCCCNS(=O)(=O)c1c(F)cccc1F)c1ccc2c(c1)OCCO2	none (no result: SKKanGAS inh)
CC(C)(C)c1cc(C(=O)CCN2CCOCC2)cc(C(C)(C)C)c1O	TIM10 inh 76.3, tim10-1 inh 77.5, tim23-1 inh 73.7 | tim10-1 conf 76.1 | tim10 confirm 79.8 | tim23-1 conf 56.5
CCOC(=O)c1sc(NC(=O)c2c(C)nn(Cc3ccccc3)c2C)cc1C	TIM10 inh 61, tim10-1 inh 43, tim23-1 inh 50 (no result: SKKanGAS inh) | tim10-1 conf 46 | tim10 confirm inactive | tim23-1 conf 52
Cc1cc(-c2ccc(N=Nc3c(S(=O)(=O)O)cc4cc(S(=O)(=O)O)cc(N)c4c3O)c(C)c2)ccc1N=Nc1c(S(=O)(=O)O)cc2cc(S(=O)(=O)O)cc(N)c2c1O	TIM10 inh 55, tim10-1 inh 65, tim23-1 inh 72 (no result: V-ATPase pH, SKKanGAS inh, PfHsp90 yeast 2) | tim10-1 conf 66 | tim10 confirm 47 | tim23-1 conf 77
CC(=O)N/N=C/c1ccc(OCCOc2ccc(Br)cc2)cc1	none
CCN1C(=O)[C@H]2[C@@H](c3ccc(C)cc3)N[C@]3(CCCN(Cc4ccco4)C3=O)[C@H]2C1=O	none (no result: SKKanGAS inh, PfHsp90 yeast 2, TIM10 inh, tim10-1 inh, tim23-1 inh)
CC1(C(=O)Nc2nnc(SCc3ccccc3)s2)Cc2ccccc2C(=O)O1 (stereo not drawn)	tim10-1 inh 47, tim23-1 inh 52 (no result: PfHsp90 yeast 2) | tim10-1 conf 50 | tim23-1 conf 42
CC(=O)NC(C)c1cc(Cl)c2cccnc2c1O (stereo not drawn)	tim10-1 inh 41, tim23-1 inh 53 (no result: SKKanGAS inh) | tim10-1 conf inactive | tim23-1 conf inactive
